{"source": "PubChem BioAssay (NCI)", "note": "About 83,000 compounds went through this panel and 20% of them were active in at least one assay; those are over-represented in the sample as a whole.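 A percent growth of 40 corresponds to 60% growth inhibition; 0 means no net growth; -100 means all cells died. Active threshold: below 10.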 Values without a mark were called inactive. The source made the active and inactive calls.", "data": [{"tested_on": "MDA-MB-468 breast", "assay": "NCI-60 one-dose screen, 48 h (100 = growth as untreated, 0 = no growth, -100 = all killed)", "conditions": "10 µM unless noted", "values": [{"smiles": "CN1C(=C2C(=O)OC(C)(C)OC2=O)CCC1C(=O)NCc1ccc(Cl)cc1Cl", "note": "(stereo unspecified)", "growth": "75%"}, {"smiles": "O=C(/C=C/c1cccc(F)c1)c1cccc(OCCCCOc2cccc(C(=O)/C=C/c3cccc(F)c3)c2)c1", "growth": "87.2%"}, {"smiles": "Nc1ccc(Br)cc1C(F)(F)F", "growth": "110%"}, {"smiles": "Cc1ccc(-c2nc(C(Cl)Cl)n3nc(-c4ccccc4)cc3n2)cc1", "growth": "-21.1% (active)"}, {"smiles": "CCCCCc1ccc(S(=O)(=O)Nc2cccc(-c3csc(NC(=O)CCCCCN4CCN(CCO)CC4)n3)c2)cc1", "growth": "85%"}, {"smiles": "O=C(Nc1ccc(NS(=O)(=O)c2ccc(F)cc2)cc1)C12CC3CC(CC(C3)C1)C2", "growth": "96.5%"}, {"smiles": "OCCNc1nc(Nc2ccc(Cl)c(Cl)c2)nc2ccccc12", "growth": "-10.6% (active)"}, {"smiles": "COc1cccc(CCC(=O)c2cc3c(N)c(C(=O)Nc4ccccc4)sc3nc2C)c1", "growth": "25.2%"}, {"smiles": "O=C(CSc1ncccc1C(=O)O)Nc1ccc(Oc2ccccc2)cc1", "growth": "101%"}, {"smiles": "COc1ccc2sc3c(NCCCNCCO)nc4ccccc4c3c(=O)c2c1", "growth": "30.9%"}, {"smiles": "CCOC(=O)C1=C(C)NC(C)=C(C(=O)OCC)C1(C)C", "growth": "98.8%"}]}]}
